Compounds with a hit are over-represented: about 0.68% of the library has one in this group of screens.
Sa ugtP lethal: growth inhibition of S. aureus ugtP deletion strain. S. aureus RN4220 ugtP deletion, OD600 growth, 16 h. growth inhibition, % (test concentration not listed). 330,000 tested, 0.54% active. AID 1259309; in the data active means growth inhibition above about 68%;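 further: plate controls were untreated wells for no effect and antibiotic for full effect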
Mtb hypoxia rep: Mtb hypoxia fluorescent reporter inhibition | M. tuberculosis hypoxia-regulated fluorescent reporter, fluorescence | fluorescence inhibition, % (concentration not given with the values) | 300,000 tested, 0.1% active; in the data active means fluorescence inhibition mostly above about 23%, no sharp cut-off; inactive means mostly below about 17%
RN4220 kill: S. aureus RN4220 growth inhibition; OD600, 16 h; inhibition, % (concentration not given with the values); 330,000 tested, 0.33% active; in the data active means inhibition above about 85%;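 further: plate controls were untreated cells for no effect and reference antibiotic for full effect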
Starred values were filed as active, the others as inactive.

`CCOc1ccc2nc(N3C(=O)/C(=C/c4ccccc4)NC3=S)sc2c1` gave Sa ugtP lethal 94*, Mtb hypoxia rep 4 and RN4220 kill 8.
CC(=O)N(N=C1Sc2ccccc2C1=O)c1cccc(C)c1 was read as Sa ugtP lethal -4 and RN4220 kill 0.
`CCSc1ccc(C2C3C(=O)N(CC)C(=O)C3[C@]3(C(=O)OC)CCCCN23)cc1` (stereo not given in full) gave Sa ugtP lethal 1, Mtb hypoxia rep 11 and RN4220 kill 2.
`COc1ccc(C)cc1-n1nnnc1SC(C)C(=O)NC1CCCC1` (stereo not given) gave Sa ugtP lethal 5, Mtb hypoxia rep 25* and RN4220 kill 0.
For O=C(CCCCl)NC(=S)Nc1cc(C(F)(F)F)ccc1N1CCOCC1 the results were Sa ugtP lethal 61, Mtb hypoxia rep 0 and RN4220 kill -4.
Screening CC(C)(C)NC(=O)CSc1nc2cc(S(=O)(=O)N3CCCCC3)ccc2o1 returned Sa ugtP lethal -2, Mtb hypoxia rep -5 and RN4220 kill -3.
For O=C(NN=Cc1c[nH]c2ccccc12)c1cc(-c2ccc(-c3ccccc3)cc2)n[nH]1 the results were Sa ugtP lethal 28, Mtb hypoxia rep 4 and RN4220 kill 87*.
Screening CC(=O)OC1CCC2(C)C(=CCC3C2CCC2(C)C3CC3OC4(CCC(C)CN4)C(C)C32)C1 (stereo not given) returned Sa ugtP lethal 8 and RN4220 kill -1.
For CCN1CCN(c2cc(SC(C)C)nc(-c3ccc(OC)cc3)n2)CC1 the results were Sa ugtP lethal 93*, Mtb hypoxia rep 14 and RN4220 kill -3.
CC[n+]1c(/C=C/c2ccc(N(C)C)cc2)ccc2ccccc21 was read as Sa ugtP lethal 96*, Mtb hypoxia rep 11 and RN4220 kill 98*.
`CC(=O)c1c(O)cc(O)c(C(C)=O)c1O` gave Sa ugtP lethal 89* and RN4220 kill 86*.
O=C(Nc1nnc(SCc2ccc(F)cc2)s1)c1cccnc1Cl was read as Sa ugtP lethal 5, Mtb hypoxia rep 8 and RN4220 kill -6.
`Clc1ccc(C(Cn2ccnc2)OCc2c(Cl)cccc2Cl)c(Cl)c1` (stereo not given) gave Sa ugtP lethal 94*, Mtb hypoxia rep 24 and RN4220 kill 72.
For CC(C)(C)OC(=O)NCc1ccc(NC(=O)c2nc[nH]c2C(=O)NC(Cc2ccccc2)C(=O)OC(C)(C)C)cc1 (stereo not given) the results were Sa ugtP lethal 2, Mtb hypoxia rep -13 and RN4220 kill 2.
For O=C(Nc1nnc(C2=COCCO2)o1)c1cccc([N+](=O)[O-])c1 the results were Sa ugtP lethal 1, Mtb hypoxia rep 9 and RN4220 kill -1.
O=C(c1ccc(CS(=O)Cc2cccc(Cl)c2)o1)N1CCN(C2CCCCC2)CC1 (stereo not given) was read as Sa ugtP lethal 95*, Mtb hypoxia rep 4 and RN4220 kill -3.
For COC(=O)C1=C(C(=O)OC)C2N(C)c3ccc(OC)cc3[C@@]23CC(C(=O)OC)N(C(=O)C2CCC2)C3=N1 (stereo not given in full) the results were Sa ugtP lethal 1, Mtb hypoxia rep -2 and RN4220 kill 5.
`CCOc1cccc(CNCCO)c1OCc1ccc(Cl)cc1Cl` gave Sa ugtP lethal -14, Mtb hypoxia rep 8 and RN4220 kill 0.
C=CCOc1cccc(C2C(C(=O)c3cc4ccccc4o3)=C(O)C(=O)N2c2cc(C)on2)c1 (stereo not given) was read as Sa ugtP lethal 100*, Mtb hypoxia rep -8 and RN4220 kill 100*.
For COc1cc2ccccc2cc1C(=O)NN=Cc1cccnc1 the results were Sa ugtP lethal -6, Mtb hypoxia rep 48* and RN4220 kill 1.
`Cc1ccc2ccc3cccc4ccc1c2c34` gave Sa ugtP lethal 100*, Mtb hypoxia rep 16 and RN4220 kill -8.
For CC1CN(C(C)CO)C(=O)Cc2cc(NC(=O)Nc3cccc4ccccc34)ccc2OC1CN(C)Cc1ccc(C(F)(F)F)cc1 (stereo not given) the results were Sa ugtP lethal -6, Mtb hypoxia rep 15 and RN4220 kill -5.
O=[N+]([O-])c1cc(S(=O)(=O)N2CCCC2)ccc1NN=Cc1cccs1 was read as Sa ugtP lethal -9, Mtb hypoxia rep 14 and RN4220 kill 3.
Cc1cccc(C)c1OC1(c2ccccc2)OC(=O)c2ccccc21 (stereo not given) was read as Sa ugtP lethal 59, Mtb hypoxia rep 12 and RN4220 kill -3.
`Cc1ccc([C@@H]2CC=C(C(=O)O)[C@H](c3ccc(C(C)(C)C)cc3)N2S(=O)(=O)c2ccc(C)cc2)cc1` gave Sa ugtP lethal -1, Mtb hypoxia rep -1 and RN4220 kill 45.
Screening CC1NC(=S)N(C2CCCCC2)C1=O (stereo not given) returned Sa ugtP lethal 2, Mtb hypoxia rep -1 and RN4220 kill 0.
`COCCN(C(=O)COC(=O)c1nc(Cl)ccc1Cl)c1c(N)n(Cc2ccccc2)c(=O)[nH]c1=O` gave Sa ugtP lethal -3, Mtb hypoxia rep -4 and RN4220 kill -2.
Cc1ccn2c(C=NOCc3cccc(F)c3)c(-c3ccc(Cl)cc3)nc2c1 was read as Sa ugtP lethal -22 and RN4220 kill -10.
Screening COc1nc(OC)nc(Oc2ccc(Cl)cc2[N+](=O)[O-])n1 returned Sa ugtP lethal 0, Mtb hypoxia rep 4 and RN4220 kill 1.
Screening CCCCCCc1ccc(N2CC(CCCCC)C(CC(=O)NCc3ccc(OC)cc3)C2=O)cc1 (stereo not given) returned Sa ugtP lethal 9, Mtb hypoxia rep 21 and RN4220 kill -4.
`COC(=O)NN=Cc1ccc(OC(=O)c2ccco2)cc1` gave Sa ugtP lethal 2, Mtb hypoxia rep -4 and RN4220 kill 4.
For COc1cccc(OC)c1C(=O)NCCc1ccccc1 the results were Sa ugtP lethal 8, Mtb hypoxia rep 6 and RN4220 kill 4.
For COc1ccc(Oc2c(-c3ccc(O)cc3O)n[nH]c2C)cc1 the results were Sa ugtP lethal -13, Mtb hypoxia rep 6 and RN4220 kill 0.
For CC1COc2c(N3CCN(C)CC3)c(F)cc3c(=O)c(C(=O)O)cn1c23 (stereo not given) the results were Sa ugtP lethal 99* and RN4220 kill 100*.
`O=C(NN=Cc1cc(Br)c(O)c(Br)c1)c1cccc(C(F)(F)F)c1` gave Sa ugtP lethal 1, Mtb hypoxia rep 11 and RN4220 kill -1.
O=C1NC(Cc2ccccc2)C(c2ccco2)O1 (stereo not given) was read as Sa ugtP lethal 5, Mtb hypoxia rep 3 and RN4220 kill 5.
Screening Cc1ccc(S(=O)(=O)Nc2nc3ccc(N)cc3s2)cc1 returned Sa ugtP lethal 84*, Mtb hypoxia rep -10 and RN4220 kill 9.

High-throughput results: PubChem BioAssay, ICCB-Longwood Screening Facility, Harvard Medical School
